Experimental data from PubChem BioAssay (NCI).
The panel holds about 83,000 compounds, 20% with a hit somewhere; the sample as a whole holds those more often.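 Each cell line was grown in a 96-well plate and treated with one concentration of compound for 48 hours. Values below 10 were considered active.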 Unmarked numbers belong to inactive results. Active and inactive are the calls of the source.

Assays:
Test in all cases: NCI-60 one-dose screen, 48 h (100 = growth as untreated, 0 = no growth, -100 = all killed)
Conditions in all cases: 10 µM unless noted
[1] = test system: NCI-H23 lung
[2] = test system: NCI-H226 lung
[3] = test system: NCI-H322M lung
[4] = test system: HOP-62 NSCLC
[5] = test system: NCI-H460 lung
[6] = test system: HOP-92 NSCLC
[7] = test system: NCI-H522 lung
[8] = test system: A549/ATCC NSCLC
[9] = test system: 786-0 renal
[10] = test system: COLO 205 colon
[11] = test system: DU-145 prostate
[12] = test system: K-562 leukemia
[13] = test system: MALME-3M melanoma
[14] = test system: MDA-MB-231 breast
[15] = test system: RXF 393 renal
[16] = test system: SF-268 CNS
[17] = test system: SF-539 CNS
[18] = test system: UACC-257 melanoma
[19] = test system: M14 melanoma
[20] = test system: SF-295 CNS

Row | Compound | growth [1] | growth [2] | growth [3] | growth [4] | growth [5] | growth [6] | growth [7] | growth [8] | growth [9] | growth [10] | growth [11] | growth [12] | growth [13] | growth [14] | growth [15] | growth [16] | growth [17] | growth [18] | growth [19] | growth [20]
1 | COc1cc(-c2cc(-c3nc4ccc(F)cc4[nH]3)[nH]n2)cc(OC)c1OC | 15.8% | -11.1% (active) | 48.7% | 8.23% (active) | 33.5% | 25.8% | 9.45% (active) | 29% | 53.7% | 20.9% | 35.5% | 0.735% (active) | 7.29% (active) | 49.4% | 36.5% | 36.4% | 52.6% | 29.6% | 21.5% | 
2 | O=C(/C=C\c1ccc2c(c1)OCO2)/C=C/c1ccc2c(c1)OCO2 | 84.8% | 67.7% | 99.2% | 91.4% | 99.1% | 87.8% | 97.4% | 92.9% | 64.6% | 110% | 90.7% | 4.27% (active) | 98.2% |  | 85% | 93.3% | 26.2% | 98.2% | 40% | 89.7%
3 | O=C1c2ccccc2C(=Cc2ccccc2)c2ccccc21 | 2.92% (active) | 38.7% | 66.8% | 21.3% | -6.75% (active) | 51.7% | -25.4% (active) | 19.8% | -15.9% (active) | -21.1% (active) | -21.3% (active) | 8.16% (active) | 41.6% | -20.7% (active) | -1.26% (active) | 10.6% | -26.2% (active) | 15.7% | -20.5% (active) | 
4 | CC(C)=CCC/C(C)=C/CC/C(C)=C/CSC[C@H](NC(=O)CCCCCN1CCN(C)CC1)C(=O)NC1CCCCCC1 | 58.1% | 82.1% | 88.7% | 91.7% | 2.84% (active) | 32.6% | 59.8% | 64.2% | 75.9% | -71% (active) | 53% | -17.4% (active) | -13.7% (active) | -89.1% (active) | 80.3% | 75.1% | 82.9% | 76.2% | 83.7% | 
5 | C[N+](C)(CCCCCC[N+](C)(C)C1c2ccccc2-c2ccccc21)C1c2ccccc2-c2ccccc21 | 103% | 108% | 131% | 113% | 109% | 117% | 80.9% | 102% | 112% | 106% | 118% | 99.5% | 104% | 115% | 113% | 111% | 102% | 103% | 106% | 
6 | COc1cc(-c2cc(-c3nc4ccccc4[nH]3)[nH]n2)cc(OC)c1OC | 41% | 14.5% | 39.5% | 39.7% | 35.5% | 52.1% | 37.2% | 53.6% | 57.6% | 47.3% | 50.4% | 4.51% (active) | 28% | 66.2% | 49.2% | 72.5% | 74.8% | 44% | 39.4% | 
7 | Nc1nc(Br)nc2c1ncn2C1CC(O)C(CO)O1 (stereo unspecified) | 20.2% | 89.6% | 83.6% | 47% | 97.9% | 51.5% | 109% | 51.4% | 62.8% | 62.8% | 52.7% | 79% | 90.2% | 87.2% |  | 73.9% | 77.8% | 87.7% | -0.9% (active) | 94.3%
8 | NC(=O)[C@@H]1CC2CCC1C2 (stereo partly specified) | 113% | 103% | 110% | 103% | 97.2% | 71.1% | 108% | 110% | 101% | 107% | 50.4% | 45.5% | 101% | 123% | 110% |  | 91.9% | 111% | 118% | 
9 | NC(Cc1ccc(O)cc1)C(=O)N/N=C/c1ccccc1O (stereo unspecified) | 99.9% | 103% | 94% | 105% | 108% | 56.6% | 96.6% | 97.5% | 104% | 123% | 105% | 105% | 80.2% | 109% | 115% | 104% | 104% | 101% | 98.7% | 
10 | CCCC(=O)N1CCCCC1CC (stereo unspecified) | 111% | 101% | 127% | 107% | 97% | 74.5% | 99.9% | 99.6% | 104% | 116% | 106% | 87.5% | 118% | 115% | 115% |  | 87.5% | 90.6% | 114% | 
11 | COc1cccc2c1C(=O)c1c(O)c3c(c(O)c1C2=O)C[C@@](O)(C(=O)CO)C[C@@H]3OC1C[C@H](N)[C@H](O)[C@H](C)O1 (stereo partly specified) | -33.5% (active) | -40.5% (active) | -2.94% (active) | -29.2% (active) | 0.418% (active) | -26.2% (active) | -61.1% (active) | 8.81% (active) | 6.46% (active) | -81.6% (active) | 3.11% (active) | -2.21% (active) | -57.6% (active) | -9.32% (active) |  | -31.7% (active) | -29.8% (active) | -35% (active) | -71.6% (active) | -22.4% (active)
12 | O=C1C=C(C(O)c2ccc(O)cc2)C(=O)c2ccccc21 (stereo unspecified) | 89.2% | 112% | 95.2% | 116% | 107% | -2.83% (active) | 92.8% | 104% | 106% | 100% | 107% | 97.2% | 95.6% | 83.5% | 147% | 108% | 106% | 107% | 79.5% | 
13 | Nc1c(C(=O)Nc2cccc(Br)c2)sc2nc3c(cc12)C(=O)CCC3 | 34% | 75.1% | 64.7% | 40.4% | 4.31% (active) | 79.3% | -20% (active) | 24.4% | 51.8% | -11.2% (active) | 1.18% (active) | 13.7% | 16.6% | 38.5% | -1.14% (active) | 62.6% | 25.5% | 68% | 35.7% | 
14 | COc1ccc(-c2nc3ncccn3c2-c2nc3ccc(Br)cc3[nH]2)cc1 | 98.4% | 93.5% | 94.3% | 99.3% | 90.1% | 77.1% | 69.7% | 84.9% | 98.1% | 104% | 94.1% | 63.5% | 81.3% | 72.9% | 74.1% | 99.6% | 82.8% | 92.6% | 90.5% | 
15 | CN(C)c1ccc(N)c2ccccc12 | -79.6% (active) | 47% | 58.7% | 74.1% | 52.5% | 105% | 80.1% | 49.5% | 87.1% | 19.6% | -96.4% (active) | 48.4% | -85.5% (active) |  | 111% | 77% | 38.4% | -2.3% (active) | -94.9% (active) | 43.4%
16 | CCN(CC)CCCCCCNc1ccnc2cc(Cl)ccc12 | 83.4% | 108% | 96.2% | 82.6% | 92.9% | 98.8% | 125% | 96.2% | 90.9% | 9.2% (active) | 92.8% | 30.1% | 99.6% | 51.8% |  | 77.4% | 52.5% | 102% | 38% | 97%
17 | COc1ccc(-c2cc(/C=C/C(=O)c3ccc(N)cc3)[nH]n2)cc1 | 27.3% | 24.5% | 12.4% | 15.4% | -50% (active) | 73.6% | -24.3% (active) | 18.6% | 17.8% | 7.56% (active) | 11.9% | -2.07% (active) | 54.3% | 35.7% | 20% | 17% | 1.33% (active) | 58.9% | 23% | 
